From PubChem BioAssay
IL-1B inflam inh – qHTS for Inhibitors of Inflammasome Signaling: IL-1-beta AlphaLISA Primary Screen | THP-1 LPS/ATP IL-1B secretion, AlphaLISA, 16 h; active compounds read low | activity change, % at 57.5 µM | hit rate 4.7% among 360,000; in the data active = activity change below about -50%; inconclusive = mostly about -30% to -49%
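Secreted IL-1B measured by AlphaLISA bead assay after 16 h compound exposure of THP-1 cells; compounds (final up to 57.5 uM) added 1 h before LPS (250 ng/mL) and ATP (1.25 mM) stimulation; lower signal means less secretion.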
DT40 TDP1 CPT – qHTS for Inhibitors of human tyrosyl-DNA phosphodiesterase 1 (TDP1): qHTS in cells in presence of CPT; chicken DT40 Tdp1-/-;hTDP1 cells + 20 nM CPT, ATP luminescence, 48 h; Potency, µM (series often up to 46.2 µM), for the others: top-dose activity change, negative = growth inhibition, most hits filed as inhibitors; hit rate 12% among 420,000; AID 686979, 2013; also: potency is read from the fitted curve at half-maximal effect; nearly all actives have a fitted effect of over 55% in size
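Chicken DT40 Tdp1-/- cells stably complemented with human TDP1 were seeded at 400 cells/well in medium containing 20 nM camptothecin, exposed to pin-transferred compounds, and grown at 37 °C for at least 48 hr. Viability was read as ATP luminescence.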
Gal4-VP16 FLuc – VP16 counterscreen qHTS for inhibitors of ROR gamma transcriptional activity; Drosophila S2 Gal4-VP16 UAS-luciferase, luminescence, 20 h; Potency, µM (top dose mostly 53.6 µM), for inactives: top-dose activity, negative = inhibition, usual class: inhibitors; hit rate 3.5% among 310,000; AID 2546, 2010;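 also: Gal4-VP16 expression switched on by copper sulfate through the metallothionein promoter; potency is read from the fitted curve at half-maximal effect; nearly all actives have a fitted effect of over 50% in size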
RORgamma inh – qHTS for inhibitors of ROR gamma transcriptional activity. Nuclear receptor ROR-gamma (Mus musculus), P51450. Potency, µM (top dose mostly 53.6 µM), for inactives: top-dose activity change, negative = inhibition, actives largely listed as inhibitors. hit rate 5.4% among 310,000. Drosophila S2 Gal4-RORgamma UAS-luciferase reporter, 20 h; also: potency is read from the fitted curve at half-maximal effect; nearly all actives have a fitted effect of over 60% in size
Target sequence (P51450 whole entry, looked up, the tested form may be a part): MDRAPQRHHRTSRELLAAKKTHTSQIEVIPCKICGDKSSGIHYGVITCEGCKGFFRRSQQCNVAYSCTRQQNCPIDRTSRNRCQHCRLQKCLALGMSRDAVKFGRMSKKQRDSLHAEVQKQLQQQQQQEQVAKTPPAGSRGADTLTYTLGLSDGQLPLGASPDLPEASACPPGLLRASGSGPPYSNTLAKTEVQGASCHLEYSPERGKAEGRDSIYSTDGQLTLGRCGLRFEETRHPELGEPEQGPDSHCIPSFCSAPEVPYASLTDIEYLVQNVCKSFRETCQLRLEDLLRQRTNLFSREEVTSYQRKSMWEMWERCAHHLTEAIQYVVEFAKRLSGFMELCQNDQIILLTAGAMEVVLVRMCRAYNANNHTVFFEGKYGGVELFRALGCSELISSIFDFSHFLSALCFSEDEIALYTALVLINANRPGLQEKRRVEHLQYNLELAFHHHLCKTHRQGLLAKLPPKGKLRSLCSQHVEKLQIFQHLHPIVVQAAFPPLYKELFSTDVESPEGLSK
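Schneider cells (Drosophila), stable Gal4 DBD–ROR gamma + UAS-luc; 1 hr cmpd preincubation; Cu2+ induction 700 uM final; 20 hr ambient; luminescence.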
LDHA block – qHTS assay for inhibitors of human lactate dehydrogenase. purified LDHA, NADH/diaphorase-resazurin fluorescence; active compounds read low. hit rate 0.15% among 480,000. activity change, % (values are at about 110 or 230 µM). L-lactate dehydrogenase A chain (Homo sapiens), P00338; in the data active = activity change below about -30%; inconclusive = mostly about -25% to -30%;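 also: plate controls were DMSO wells for no effect and wells without enzyme for full effect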
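Enzyme activity of human lactate dehydrogenase 5 (2 nM; 0.06 mM NADH, 0.2 mM pyruvate, 5 min, RT) is measured via a resazurin/diaphorase fluorescence readout of residual NADH.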
DT40 TDP1 no CPT – qHTS for Inhibitors of human tyrosyl-DNA phosphodiesterase 1 (TDP1): qHTS in cells in absence of CPT; DT40 Tdp1-/- hTDP1 cells, no CPT, ATP luminescence, 48 h; Potency, µM (doses to about 46.2 µM), inactives show at the highest dose activity change, negative = growth inhibition, actives largely listed as inhibitors; hit rate 15% among 420,000; AID 686978, 2013; also: potency is read from the fitted curve at half-maximal effect; nearly all actives have a fitted effect of over 55% in size
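Seeded 400 DT40-hTDP1 cells/well (vehicle DMSO, no 20 nM CPT); pinned compounds; ≥48 hr at 37 °C; CellTiter-Glo luminescence as viability measure.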
An asterisk follows results filed as active; ? = inconclusive; · = no result shown; [ ] = remark or other dose. A selection: hits, their analogues and other compounds. The true share with any hit is near 18%. Unless noted, calls follow the shape of the dose curve; as a rule, active = well fitted curve in the direction sought with a large enough effect; inconclusive = small, poorly fitted or top-dose-only effect, or another doubt; inactive = no such curve, though single readings can be large; an effect the other way counts as inactive or inconclusive. Unless noted, % is scaled to controls: 0 for no effect and ±100 for the full control effect.

SMILES	IL-1B inflam inh	DT40 TDP1 CPT	Gal4-VP16 FLuc	RORgamma inh	LDHA block	DT40 TDP1 no CPT
COCCN(CCOC)S(=O)(=O)c1ccc(C(=O)Nc2nnc(C)o2)cc1	28	0%	?	10µM*	4	-6%
CCOc1cc2cc(C(=O)c3ccccc3O)cnc2cc1OCC	·	·	·	·	19	·
O/N=C(/c1ccccc1)c1cc2cc(Br)cc(Br)c2o1	-85*	-18%	-1%	-27%	-3	?
COc1cc(CCC(=O)Nc2c(C(=O)N3CCN(c4ccccc4)CC3)oc3ccccc23)on1	-61*	?	-16%	25%	0	16µM*
CCS(=O)(=O)N1CCCc2cc(C(=O)Nc3cccc(C(C)=O)c3)ccc21	·	?	·	·	-2	26µM*
CCCCC(=O)/C=C/n1c(=S)oc2ccccc21	-101*	5.2µM*	?	?	-6	4.1µM*
Cc1cc(C(C)(C)C)cc(C)c1CS(=O)(=O)CCCO	·	·	·	·	4	·
Cc1ccc2nc(-c3ccccc3)c(Cc3cccc(Cl)c3)n2c1	-5	21µM*	·	·	-2	18µM*
CC(C)N1CCC(N2CCN(Cc3cnc(-c4ccccc4)s3)CC2CCO)CC1 (stereo unspecified)	-13	1%	5%	0%	-4	-6%
CN(C)c1ccc(C(CNC(=O)/C=C/c2ccco2)c2c[nH]c3ccccc23)cc1 (stereo unspecified)	·	·	·	·	-2	·
O=C(CSC1=NS(=O)(=O)c2ccccc2N1Cc1ccccc1)Nc1ccc(F)cc1F	·	·	·	·	-19	·
CN(C)c1ccc(NS(=O)(=O)c2ccc(-c3csnn3)cc2)cc1	-5	?	1%	-3%	5	13µM*
CC(C)CCNc1nc2c(c(=O)n(C)c(=O)n2C)n1Cc1cccc(Cl)c1	·	·	·	·	7	·
COc1ccccc1N1CCN(CC(=O)Nc2cc(C)nn2-c2nc(C)cc(C)n2)CC1	51	4.1µM*	·	·	1	3.3µM*
CN1C(=O)C(CC(=O)O)S/C1=N\N=C\c1ccc(O)cc1O (stereo unspecified)	2	-15%	20µM*	?	-4	10%
CCCCc1cc(O)c(CCCC)c(O)c1	?	21µM*	?	-5%	-2	13µM*
Cn1ccc(NC(=O)CCc2ncc(-c3ccc(Cl)cc3)o2)n1	·	·	·	·	4	·
COc1ccc(Cl)cc1NC(=O)CN(C)C(=O)C12CC3CC(CC(Cl)(C3)C1)C2	-25	?	-13%	-12%	4	23µM*
Cc1cccc(-n2c(C)cc(/C=N/NC(=O)c3ccc(CN4CCOCC4)cc3)c2C)c1	4	?	-4%[0.365 µM]	10µM*	4	-7%
COc1ccc(C(=O)/C(C#N)=N/Nc2ccc([N+](=O)[O-])cc2)cc1	77	0.58µM*	3.5µM*	5.6µM*	-20	0.52µM*
Cc1nc2ccccn2c1C(=O)N/N=C/c1ccc([N+](=O)[O-])o1	28	2.9µM*	?	14µM*	8	5.8µM*
O=C(C[n+]1cccc(C(=O)N/N=C/c2ccc(Br)cc2)c1)c1ccccc1	-5	-1%	·	·	2	-11%
CCc1ccc(CNC(=O)c2sc3nc(C)nc(N4CCCC4)c3c2C)cc1	·	·	·	·	-1	·
O=C(CCNc1nc(Cl)nc2nc[nH]c12)NCCc1c[nH]c2ccc(Cl)cc12	·	·	·	·	0	·
Cc1nn(CN2CCN(S(=O)(=O)c3ccccc3Cl)CC2)c(=O)c2ccccc12	·	·	·	·	3	·
SMILES	IL-1B inflam inh	DT40 TDP1 CPT	Gal4-VP16 FLuc	RORgamma inh	LDHA block	DT40 TDP1 no CPT
COc1cc(OC)c2ccc(=O)oc2c1C(CCN1CCCC(C)C1)c1ccc2c(c1)OCO2 (stereo unspecified)	0	10µM*	-8%	-26%	1	15µM*
COc1ccc(CCSc2nnc(C3CCCCC3)n2N)cc1	-7	?	12%	6%	-3	12µM*
Cc1ccc(NC(=O)CCCN2C(=O)COc3ccc(C)cc32)c(C)c1	·	?	·	·	-3	12µM*
COc1ccc2nc(C)cc(NCCN3CCOCC3)c2c1	?	-3%	-6%	-36%	-1	-20%
S=c1[nH]nc(COc2ccccc2)n1/N=C/c1ccc(Cl)cc1	54	33%	-16%	?	-5	-19%
CN(Cc1ccc(Cl)c(Cl)c1)C(c1cc2ccccc2o1)c1nnnn1C(C)(C)C (stereo unspecified)	0	?	·	·	-2	21µM*
Cc1cccc(CSCCNC(=O)CN(c2ccccc2)S(=O)(=O)N(C)C)c1	·	?	·	·	-8	21µM*
Cc1ccnc2nc(C(=O)OC(C)C(=O)c3c[nH]c4ccccc34)nn12 (stereo unspecified)	·	·	·	·	10	·
COc1cccc(-c2ccc3c(N)c(C(=O)Nc4cc(C(F)(F)F)ccc4OC)sc3n2)c1	·	-17%	·	·	1	-12%
Cc1cc(N/N=C/c2ccccc2O)nc(N2CCOCC2)n1	?	-27%	5%	-2%	3	?
C[C@@]1(C(=O)O)NCCc2cc(O)c(O)cc21	·	11µM*	-5%	-28%	·	11µM*
COc1ccc2nc(C)cc(SCC(=O)NNC(=O)COc3cccc4ccccc34)c2c1	-11	-22%	8.9µM*	?	-3	?
O=C(NC(=S)Nc1ccc(S(=O)(=O)N2CCCCCC2)cc1)c1cccs1	20	?	6.3µM*	2.8µM*	-9	21µM*
COc1cccc(CNS(=O)(=O)c2ccc3c(c2)C(C(C)C)C(=O)N3)c1 (stereo unspecified)	·	?	·	·	0	13µM*
